The values that follow come from PubChem BioAssay (NCI).

Assay [1] is described as follows: NCI Yeast Anticancer Drug Screen. Data for the rad50 strain (AID 155).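 Note: 0% = growth of vehicle-only cultures of the same strain.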 As to conditions: S. cerevisiae rad50 strain growth inhibition; at 50.0 µM; stronger effect = higher value. An outline of the steps:
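Cells are treated with compound, grown, and their growth is then scored against vehicle-only cultures of the same repair-deficient yeast strain.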

A short description of assay [2]: NCI Yeast Anticancer Drug Screen. Data for the mec2-1 strain (AID 157). The following applies: S. cerevisiae mec2-1 strain, at 50.0 µM, stronger effect = higher value. The essentials: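 Strain: mec2-1 (DNA repair/cell cycle alteration). Compound exposure, then growth measured; inhibition expressed relative to vehicle.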
The nature of assay [3]: NCI Yeast Anticancer Drug Screen. Data for the sgs1 mgt1 strain (AID 161).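 Note: 0% = growth of cultures given vehicle only.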 The following applies: S. cerevisiae sgs1 mgt1 strain, at 50.0 µM, stronger effect = higher value. The essentials: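 Read-out: growth inhibition vs vehicle controls. Cells: mutant yeast strain deficient in DNA damage repair.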
The nature of assay [4]: NCI Yeast Anticancer Drug Screen. Data for the cln2 rad14 strain (AID 165).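 Note: 0% = growth equal to vehicle treated cultures.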 As to conditions: S. cerevisiae cln2 rad14 strain, at 50.0 µM, stronger effect = higher value. An outline of the steps:
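Compounds are applied to the cln2 rad14 yeast strain, and growth is then compared with that of vehicle-treated cultures to give inhibition.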

Assay [5] can be described thus: NCI Yeast Anticancer Drug Screen. Data for the bub3 strain (AID 167). The following applies: S. cerevisiae bub3 mutant strain, at 50.0 µM, stronger effect = higher value. The essentials: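 Part of a panel of yeast mutants defective in DNA damage repair or cell cycle regulation. Each strain is grown with compound, and inhibition is calculated relative to solvent-treated cultures.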

Assay [6] is described as follows: NCI Yeast Anticancer Drug Screen. Data for the mlh1 rad18 strain (AID 175). The following applies: S. cerevisiae mlh1 rad18 strain growth inhibition; at 50.0 µM; stronger effect = higher value. An outline of the steps: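 Read-out is yeast growth inhibition, calculated against vehicle-only controls. The compound was applied to a strain engineered with DNA damage repair alterations.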

About 79,000 compounds went through this panel and 15% of them were active in at least one assay; those are over-represented in the sample as a whole. Values without a mark were called inactive. Calls of active or inactive are those of the source. Cut-off read from the data, not from the text of the source: active = growth inhibition above about 70%; inactive = the rest.

On to `COc1cc([C@@H]2c3cc4c(c(O)c3C[C@H]3COC(=O)[C@@H]32)OCO4)cc(OC)c1O`, for which the growth inhibition in assay [1] was 17.8%; in assay [2], -13.9%; in assay [3] it was 14.2%; in assay [4], 9.4%; in assay [5], 7.2%; in assay [6] it was -14.7%.

Consider `CC(=O)O.CC(=O)O.CC(=O)O.CC(=O)O.[Cu].[Cu]`, for which the growth inhibition in assay [1] is 36.9%; in assay [2], 20.2%; in assay [3], 56.5%; in assay [4], -53.6%; in assay [5], 26.9%; in assay [6], 40.8%.

For the compound `CCCCCCNC(=O)C(C)Br` (stereo not given), the growth inhibition in assay [1] was -7.35%; in assay [2], 4.9%; in assay [3], -0.55%; in assay [4], -12.4%; in assay [5], 9.95%; in assay [6], 1.85%.

As for `CSC(SC)=C1C(=O)NC(=O)NC1=O`, the growth inhibition in assay [1] was -11.8%; in assay [2], 1.65%; in assay [3], 1.7%; in assay [4], 10.2%; in assay [5], -10.1%; in assay [6] it was -16.4%.

In the case of `CCCCCCCCCCOC(=O)CC(C)=O.CCCCCCCCCCOC(=O)CC(C)=O.[Ni+2]`, the growth inhibition was -37.5% in assay [1]; -9.3% in assay [2]; -26.4% in assay [3]; -45.1% in assay [4]; 2.3% in assay [5]; -39% in assay [6].

Take `CCC[CH2][Sn]([I])([CH2]I)[CH2]CCC`: the growth inhibition was 98.5% (active) in assay [1]; 99.1% (active) in assay [2]; 99% (active) in assay [3]; 98.6% (active) in assay [4]; 98.8% (active) in assay [5]; 98.5% (active) in assay [6].

Regarding `CCC(CC)(COC(=O)C(O)(c1ccccc1)c1ccccc1)C[N+](C)(C)C`, the growth inhibition is -4.45% in assay [1]; -2.85% in assay [2]; 1% in assay [3]; -24.9% in assay [4]; 0.5% in assay [5]; -12.7% in assay [6].

Regarding `O=C(Oc1ccc(S(=O)(=O)F)cc1Cl)c1ccc([N+](=O)[O-])cc1`, the growth inhibition is 92.5% (active) in assay [1]; 68% in assay [2]; 94.7% (active) in assay [3]; 92.8% (active) in assay [4]; 60% in assay [5]; 93.7% (active) in assay [6].

As to `CCCCC(CC)C(=O)O.[Sn]` (stereo not given), the growth inhibition in assay [1] was -20.5%; in assay [2], -9.1%; in assay [3] it was -10.3%; in assay [4] it was -10.4%; in assay [5], -20.9%; in assay [6] it was -15.8%.

In the case of `C[C@]12CC[C@H](O)C[C@H]1CC[C@@H]1[C@@H]2CC[C@]2(C)[C@@H](C3=CC(=O)OC3)CC[C@]12O`, the growth inhibition is -3.9% in assay [1]; 12.4% in assay [2]; 5.55% in assay [3]; -56.4% in assay [4]; 15.3% in assay [5]; 8.4% in assay [6].

For `N#Cc1ccc(CCl)cc1`, the growth inhibition in assay [1] was 39.1%; in assay [2] it was 7.55%; in assay [3], 7.45%; in assay [4] it was -6.05%; in assay [5], 2.95%; in assay [6], 41.7%.

With `O=[P+](O)O[P+](=O)O.O=[P+](O)O[P+](=O)O.O=[P+](O)O[P+](=O)O.O=[P+](O)O[P+](=O)O.[Cl][Pt].[Cl][Pt]`, the growth inhibition was -2.05% in assay [1]; 27.8% in assay [2]; 26.2% in assay [3]; -32.5% in assay [4]; 18.1% in assay [5]; 12.9% in assay [6].

For the compound `CC(c1ccccc1)N1CCN(C(C)c2ccccc2)CC1` (stereo not given), the growth inhibition in assay [1] was 2.75%; in assay [2], -34.5%; in assay [3], -31.7%; in assay [4], 26.4%; in assay [5], -30%; in assay [6] it was 4.95%.

With `O=[As](O)(O)c1cc(F)ccc1F`, the growth inhibition in assay [1] is -5.75%; in assay [2], -4.3%; in assay [3], -11.4%; in assay [4] it was -15.3%; in assay [5], -8%; in assay [6] it was -8.3%.

Consider `[Pt].c1ccc([PH+](CC[PH+](CC[PH+](c2ccccc2)c2ccccc2)c2ccccc2)CC[PH+](c2ccccc2)c2ccccc2)cc1` (stereo not given), for which the growth inhibition in assay [1] was 22.8%; in assay [2] it was 14.3%; in assay [3] it was 25.6%; in assay [4], 8.6%; in assay [5], 16.6%; in assay [6], 8.75%.

Consider `O=C(NCCN1CCOCC1)C1(O)N=C(c2ccccc2)c2ccsc2-n2cccc21` (stereo not given), for which the growth inhibition in assay [1] was 51.3%; in assay [2], 30.3%; in assay [3] it was 64.2%; in assay [4] it was -6.05%; in assay [5] it was 27.6%; in assay [6], 36.5%.

Consider `O=C(Nc1ccc(S(=O)(=O)Nc2ccc(N=Nc3ccc(N=Nc4ccccc4)cc3)cc2)cc1)C(N1CC1)(N1CC1)N1CC1`, for which the growth inhibition in assay [1] is 30.4%; in assay [2], -9.5%; in assay [3] it was 3.95%; in assay [4], 9.05%; in assay [5], -3.8%; in assay [6], -7.35%.

With `COc1cccc(C(O)CN(C)C)c1OC` (stereo not given), the growth inhibition in assay [1] is 7.05%; in assay [2] it was -6.65%; in assay [3], 11.2%; in assay [4], 30.2%; in assay [5] it was -9.85%; in assay [6] it was 9.95%.

Consider `O=C(Cc1c[nH]c2ccccc12)N/N=C\c1ccc(N(CCCl)CCCl)cc1`, for which the growth inhibition in assay [1] was 22.4%; in assay [2] it was -10.3%; in assay [3], 11.8%; in assay [4], 31.9%; in assay [5] it was -5.65%; in assay [6], 4.55%.

For the compound `CCC(Br)C(N)=O` (stereo not given), the growth inhibition in assay [1] is -9.25%; in assay [2], 3.2%; in assay [3], -6.9%; in assay [4], -59.5%; in assay [5], -4.25%; in assay [6], -1%.
